Experimental findings from PubChem BioAssay (EPA / NIEHS) are described below.

Inconclusive results are not listed. Activity calls are given as the source filed them. Rule for the calls: active = hit-call score of the fitted dose curve at least 0.9, where 1 is the maximum; inconclusive = response in the unintended direction; inactive = score below 0.9.

The experiment can be described thus: Tanguay_ZF_120hpf_PFIN_legacy: (Legacy) Oregon State University Tanguay Lab 120 Hour Post-fertilization zebrafish Assay for Pectoral Fin Malformation (AID 2283648).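 Note: each larva judged yes or no for fin defect by brightfield with dead larvae skipped.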 As to the method: Tanguay_ZF_120hpf_legacy is a whole embryo, multiplexed endpoint assay using zebrafish larvae exposed for 120 hours post fertilization on a 96-well plate.Tanguay_ZF_120hpf_PFIN_legacy is one of one assay component(s) measured or calculated from the Tanguay_ZF_120hpf_legacy assay. It is designed to make measurements of zebrafish development as detected with brightfield microscopy of developing zebrafish embryos.Data from the assay component Tanguay_ZF_120hpf_PFIN_legacy was analyzed into 1 assay endpoints. This assay endpoint, Tanguay_ZF_120hpf_PFIN_legacy, was analyzed in the positive analysis fitting direction relative to DMSO as the negative control and baseline of activity. Using a type of morphology reporter, gain-of-signal activity can be used to understand changes in developmentals as they relate to the whole embryo. To generalize the intended target to other relatable targets, this assay endpoint is annotated to the zebrafish development intended target family, where the subfamily is pectoral fin morphogenesis.
Zebrafish husbandry: Tropical 5D wild-type adult zebrafish were housed in at an approximate density of 1000 per 100 gallon tank at the Sinnhuber Aquatic Research Laboratory, Oregon State University, Corvallis, OR. Each tank was kept at standard laboratory conditions of 28C on a 14-h light/10-h dark photoperiod in fish water consisting of reverse osmosis water supplemented with a commercially available salt (Instant Ocean). Spawning funnels were placed into the tanks the night prior, and embryos were collected and staged. To increase bioavailability, the chorion was enzymatically removed using pronase (63.6mg/ml, >/= 3.5U/mg, Sigma-Aldrich: P5147) at 4 hours post fertilization (hpf) using a custom automated dechorionator.Chemical exposures: Six hpf dechorionated embryos were placed 1 embryo per well in a 96-well plate prefilled with 90 ul of EM using automated embryo placement systems (AEPS). Ten microliters of each row of dilution plate 2 was added to 2 exposure plates. The final DMSO concentration used was 0.64% (vol/vol). Thirty-two embryos were also exposed to 5uM trimethyltin chloride (positive control). Plates were sealed to prevent evaporation and foil covered to reduce light exposure and kept in a 28C incubator. Embryos were statically exposed until 120 hpf. At 24 hpf, embryos were assessed for photomotor response using a custom photomotor response analysis tool (PRAT) and for developmental toxicity endpoints (MO24: mortality at 24 hpf, DP: developmental progression, SM: spontaneous movement, and NC: notochord distortion). At 120 hpf, locomotor activity was measured using Viewpoint Zebralab and assessed for 18 endpoints. Zebrafish acquisition and analysis program (ZAAP), a custom program designed to inventory, acquire, and manage zebrafish data, was used to collect developmental endpoints as either present or absent (i.e., binary responses were recorded). If mortality occurred for an embryo (at either 24 or 120 hpf), the non-mortality endpoints were not measured.
For `CCCOCC(=Nc1ccc(Cl)cc1C(F)(F)F)n1ccnc1`, the outcome was inactive. In the case of `CNC(=O)Oc1cccc2c1OC(C)(C)O2`, the compound was called inactive. For the compound `CCOC(=O)COc1cc(-c2nn(C)c(OC(F)F)c2Cl)c(F)cc1Cl`, the compound was called inactive.

Turning to `COc1cccc(C(=O)NN(C(=O)c2cc(C)cc(C)c2)C(C)(C)C)c1C`, the outcome was inactive. Regarding `CCNc1nc(Cl)nc(NC(C)(C)C#N)n1`, the outcome was inactive. Regarding `N#CSCSC#N`, the compound was called inactive.

For `CCCSP(=O)(OCC)Oc1ccc(Br)cc1Cl` (stereo not given), the compound was classed as inactive. Same read-out and setting: as for `C[N+]1(C)CCCCC1`, the entry is “inactive”. Consider `COc1ccc(C(=CC(=O)N2CCOCC2)c2ccc(Cl)cc2)cc1OC`, for which the half-maximal activity concentration (AC50) (usually the concentration at which the activity in the assay is half-maximal) is 45.5 µM (active).

Turning to `O=[N+]([O-])c1cc(C(F)(F)F)c(Cl)c([N+](=O)[O-])c1Nc1ncc(C(F)(F)F)cc1Cl`, the result was inactive. Consider `CCC(=O)Nc1ccc(Cl)c(Cl)c1`, for which the result was inactive. For the compound `COP(=O)(OC)C(O)C(Cl)(Cl)Cl` (stereo not given), the compound was called inactive. On to `CSC1=N[C@@](C)(c2ccccc2)C(=O)N1Nc1ccccc1`, for which the outcome was inactive.

Consider `CSc1nc(NC(C)C)nc(NC(C)C)n1`, for which the call was inactive.

Consider `CCC(CC)Nc1c([N+](=O)[O-])cc(C)c(C)c1[N+](=O)[O-]`, for which the call was inactive. Turning to `CCc1cccc(C)c1N(C(=O)CCl)C(C)COC` (stereo not given), the call was inactive. Consider `Cc1ccn2nc(S(=O)(=O)Nc3c(F)cccc3F)nc2n1`, for which the result was inactive.

As to `CCc1cnc(C2=NC(C)(C(C)C)C(=O)N2)c(C(=O)O)c1` (stereo not given), the compound was called inactive. For the compound `CCOP(=O)(NC(C)C)Oc1ccc(SC)c(C)c1` (stereo not given), the half-maximal activity concentration (AC50) was 16.9 µM (active). The same measure, in the same setting: as for `CC(C1CC1)C(O)(Cn1cncn1)c1ccc(Cl)cc1` (stereo not given), the figure is 25.9 µM (active). As for `CCCCOC(=O)c1ccccc1C(=O)O`, the compound was classed as inactive. With `CCOP(=S)(OCC)SCCSCC`, the call was inactive. `COc1cc(OC)nc(Sc2cccc(Cl)c2C(=O)O)n1`: the compound was called inactive.

Turning to `FC(F)C(F)(F)OCC(Cn1cncn1)c1ccc(Cl)cc1Cl` (stereo not given), the AC50 is 46.6 µM (active). Regarding `CC1(C(=O)Nc2ccc(O)c(Cl)c2Cl)CCCCC1`, the compound was classed as inactive.

On to `CCc1cccc(CC)c1N(COC)C(=O)CCl`, for which the result was inactive. For the compound `CCOP(=O)(OCC)Oc1cc(C)nc(C(C)C)n1`, the result was inactive. As for `COP(=O)(OC)SCn1c(=O)oc2cc(Cl)cnc21`, the call was inactive.

Turning to `Nc1nc(N)nc(NC2CC2)n1`, the compound was classed as inactive. As for `CN(C)[C@@H]1C(=O)C(C(N)=O)=C(O)[C@@]2(O)C(=O)C3=C(O)c4c(O)cccc4[C@@](C)(O)[C@H]3[C@H](O)[C@@H]12`, the result was inactive. The same measure, in the same setting: under `CN(C)NC(=O)CCC(=O)O` stands “inactive”; under `CSc1nnc(C(C)(C)C)c(=O)n1N`, “inactive”.

Consider `CCOP(=S)(OCC)OC(Cl)C(Cl)(Cl)Cl` (stereo not given), for which the compound was called inactive. On to `CC(=NC#N)N(C)Cc1ccc(Cl)nc1`, for which the compound was called inactive. Still for that read-out and setting: as for `CC(C)N(C(=O)SCC(Cl)=C(Cl)Cl)C(C)C`, the entry is “inactive”.

For the compound `Nc1c(Cl)cc([N+](=O)[O-])cc1Cl`, the half-maximal activity concentration (AC50) is 42.1 µM (active). As for `CC(C)=CC1C(C(=O)OCN2C(=O)C3=C(CCCC3)C2=O)C1(C)C` (stereo not given), the compound was classed as inactive.

Take `CCC(=NOC/C=C/Cl)C1=C(O)CC(C2CCOCC2)CC1=O` (stereo not given): the call was inactive. `CC(C)[C@H](C(=O)O[C@H](C#N)c1cccc(Oc2ccccc2)c1)c1ccc(Cl)cc1`: the AC50 is 1.17 µM (active). Take `CNC(=O)ON=C(C)SC`: the call was inactive.
